In PubChem BioAssay (Tox21):
Unmarked numbers belong to inactive results. Active and inactive are the calls of the source. The call rests on the fitted dose curve; in most records, active means well fitted curve in the direction sought with a large enough effect in the repeat runs; inconclusive means weak or mixed curves; inactive means flat fitted curve, though single readings scatter.

Assay: qHTS assay to test for compound auto fluorescence at 460 nm (blue) in HEK293 cells (AID 720678)
Details: blue autofluorescence 405/460 nm; series mostly up to 91.3 µM
Description: National Center for Advancing Translational Sciences [NCATS]
NIH Chemical Genomics Center [NCGC]
U.S. Environmental Protection Agency [EPA]
National Institutes of Environmental Health Sciences [NIEHS]
National Toxicology Program [NTP]
U.S. Food and Drug Administration [FDA]
Compound auto fluorescence often interferes with screening of the compound library against various biological targets and signaling pathways. Some of these compounds may have fluorophoric properties. Such properties may interfere with the assay outputs resulting in false positives and/or negatives. To decrease such complications and ensure the compound activities are relevant in terms of biological response, the Tox21 10K compound library was screened for auto fluorescence.
From the fluorophores used as reporter signals in our screening assays, the auto fluorescence equivalencies of compounds against three fluorophores have been evaluated: Triamterene, Fluorescein and Rose Bengal sodium for blue, green and red fluorescence, respectively. The fluorescence intensities were measured using Excitation/Emission wavelengths at 405/460nm, 485/535nm and 540/590nm for blue, green and red labels, respectively. This assay includes the blue fluorescence data.
Tox21 Assay Protocol Summary:
2,000 HEK293 cells in 5 uL of culture medium containing 10% dialyzed FBS per well were dispensed into black wall/clear bottom 1536-well plates using a Multidrop Combi Dispenser (Thermo Scientific). The assay plates were incubated for 4-5 hr at 37C to allow cell attachment to the well bottom, followed by the transfer of 23 nL compound or DMSO vehicle by a pintool work station (Kalypsys, San Diego, CA). After the assay plates were incubated overnight at 37C and 5% CO2, fluorescence intensities in the assay plates were measured by an Envision (PerkinElmer, Shelton, CT) plate reader using three labels for measuring blue, green and red fluorescence at […] 460, 535 and 590nm respectively.
On the % scale 0 is the no-effect control and ±100 the full control effect.

| Compound | outcome | fluorescence, % of triamterene |
| --- | --- | --- |
| CC(=O)Nc1ccc(S(=O)(=O)Nc2ccc([N+](=O)[O-])cc2)cc1 | inactive |  |
| C=C(C)C(=O)OCCNC(C)(C)C | inactive |  |
| C=C(C)C(=O)OCc1ccccc1 | inactive |  |
| COc1ccc(Br)c(C)c1 | inactive |  |
| COc1cc(C(=S)N2CCOCC2)cc(OC)c1OC | inactive |  |
| Nc1nnc(-c2cccc(Cl)c2Cl)c(N)n1 | inactive |  |
| CC(=O)Nc1ccc(S(=O)(=O)Cl)cc1 | inactive |  |
| CCOC(=O)/C=C/c1ccccc1 | inactive |  |
| O=C(OCC(COC(=O)c1cccnc1)(COC(=O)c1cccnc1)COC(=O)c1cccnc1)c1cccnc1 | inactive |  |
| Cc1ccccc1N=O | inactive |  |
| O=C(OCC1(COC(=O)c2cccnc2)CCCC(COC(=O)c2cccnc2)(COC(=O)c2cccnc2)C1O)c1cccnc1 | inactive |  |
| CC(C)c1ccc2cc(C(C)C)ccc2c1 | inactive |  |
| On1nnc2ccccc21 | inactive |  |
| C=COCCOCCOCCOC=C | inactive |  |
| O=C(O)Cc1cn(-c2ccccc2)nc1-c1ccc(Cl)cc1 | inactive |  |
| Cc1ccc(S(=O)(=O)O)c(C)c1 | inactive |  |
| O=C(CCNNC(=O)c1ccncc1)NCc1ccccc1 | inactive |  |
| O=S(O)(O)=S |  | -0.0172% [at 3.72 µM] |
| O=C(CCN1CCN(CCO)CC1)N1c2ccccc2Sc2ccc(C(F)(F)F)cc21 | inactive |  |
| C[C@@H](Oc1ccc(CNC(=O)c2cccnc2Oc2ccc3c(c2)OCO3)c(F)c1)C(=O)O | inactive |  |

| Compound | outcome | fluorescence, % of triamterene |
| --- | --- | --- |
| CN(CCOc1ccc(NS(C)(=O)=O)cc1)CCc1ccc(NS(C)(=O)=O)cc1 | inactive |  |
| CCO[Si](CCCS)(OCC)OCC | inactive |  |
| CC(C)CCCC(C)(C)O | inactive |  |
| N[C@@H](COP(=O)(O)O)C(=O)O | inactive |  |
| CC(C)OC(=O)CCCCC(=O)OC(C)C | inactive |  |
| CC(C)(C)OC(=O)c1ccc(O)cc1 | inactive |  |
| CCCCCCCCOS(=O)(=O)O | inactive |  |
| COC(=O)C1CC(=O)C(C(=O)OC)CC1=O (stereo not given) |  | 1.94% [at 3.72 µM] |
| CC(C)(C)c1cc(CCC(=O)NN)cc(C(C)(C)C)c1O | inactive |  |
| CCCCCCCCSCC | inactive |  |
| COc1ccc(S(=O)(=O)N2c3ccc(Cl)cc3[C@@](O)(c3ccccc3Cl)[C@H]2C(=O)N2CCC[C@@H]2C(N)=O)cc1OC | inactive |  |
| CN(C)C(=O)CNC(=O)Cc1ccccc1 | inactive |  |
| O=C(CS(=O)Cc1ccco1)NC/C=C\COc1cc(CN2CCCCC2)ccn1 (stereo not given) | inactive |  |
| COCCOC(=O)C1=C(C)NC(C)=C(C(=O)OC(C)C)C1c1cccc([N+](=O)[O-])c1 (stereo not given) | inactive |  |
| CN(C)c1ccc(C=O)cc1 | inactive |  |
| O=C(c1ccc(O)cc1)c1ccc(O)c(O)c1O | inactive |  |
| CC(C)(C)NC(N)=O | inactive |  |
| CC(C)C[C@H](NC(=O)CNC(=O)[C@H](Cc1ccc(O)cc1)NC(=O)[C@H](CO)NC(=O)[C@H](Cc1c[nH]c2ccccc12)NC(=O)[C@H](Cc1cnc[nH]1)NC(=O)[C@@H]1CCC(=O)N1)C(=O)N[C@@H](CCCN=C(N)N)C(=O)N1CCC[C@H]1C(=O)NCC(N)=O (stereo in doubt) | inactive |  |
| FC(F)(F)c1ccccc1-n1ccnc1 | inactive |  |
| N[C@@H](CCC(=O)N[C@@H](CS)C(=O)NCC(=O)O)C(=O)O | inactive |  |
